Compound activity as filed in PubChem.
BCR signal inh – inhibitors of chronic active B-cell receptor signaling | ABC-DLBCL IkBa-CBG/CBR reporter, luminescence ratio, 4 h | Potency, µM (titrated, usually from 46.1 µM), for the others: top-dose activity change, negative = inhibition, usual class: inhibitors | 340,000 compounds, 0.05% hits; active = well fitted inhibition curve with a large enough effect in the signal ratio, with a control signal flat, not every such curve was filed as active; inconclusive = small, poorly fitted or top-dose-only effect, or effect the other way, or a change in a side signal; the % refers to the signal ratio;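 note: potency is the fitted concentration of half-maximal effect; plate controls were basal doxycycline-induced cells for no effect and cells given 10 µM MG132 for full effect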
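Cell line TMD8 (human ABC DLBCL), stably expressing tet-inducible CBG68-IkBa fusion and CBR; IMDM/0.5% FBS; cpd up to 46 uM; dox induction, 4 h, 37C/5% CO2; dual luminescence; green/red ratio; MG132 control.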
CCT chaperon mod – changes cytosolic chaperonin activity; 360,000 compounds, 0.3% hits; purified chaperonin ATPase assay, HTRF ADP detection, 30 min; activity change, % (test concentration not listed), hits read low; in the data active = activity change below about -30%; note: % is set by controls: 0 for no effect and ±100 for the full control effect
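First, chaperonin was dispensed at 40 nM or 20 nM final depending on batch activity. Next, compounds were pinned at 76 uM and ATP added at 10 uM. After 30 min at 37 °C, ADP detection reagents ran 30 min at ambient temperature.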
S-ASM inh – blocks human secretory acid sphingomyelinase; P17405; placental ASM, HMU-PC fluorogenic substrate, 60 min; Potency, µM (titrated, usually from 57.5 µM), for the others: at the top dose activity change, negative = inhibition, actives largely listed as inhibitors; 340,000 compounds, 0.006% hits; AID 504937; note: potency is the fitted concentration of half-maximal effect
Target sequence (P17405 47-631 limits assumed): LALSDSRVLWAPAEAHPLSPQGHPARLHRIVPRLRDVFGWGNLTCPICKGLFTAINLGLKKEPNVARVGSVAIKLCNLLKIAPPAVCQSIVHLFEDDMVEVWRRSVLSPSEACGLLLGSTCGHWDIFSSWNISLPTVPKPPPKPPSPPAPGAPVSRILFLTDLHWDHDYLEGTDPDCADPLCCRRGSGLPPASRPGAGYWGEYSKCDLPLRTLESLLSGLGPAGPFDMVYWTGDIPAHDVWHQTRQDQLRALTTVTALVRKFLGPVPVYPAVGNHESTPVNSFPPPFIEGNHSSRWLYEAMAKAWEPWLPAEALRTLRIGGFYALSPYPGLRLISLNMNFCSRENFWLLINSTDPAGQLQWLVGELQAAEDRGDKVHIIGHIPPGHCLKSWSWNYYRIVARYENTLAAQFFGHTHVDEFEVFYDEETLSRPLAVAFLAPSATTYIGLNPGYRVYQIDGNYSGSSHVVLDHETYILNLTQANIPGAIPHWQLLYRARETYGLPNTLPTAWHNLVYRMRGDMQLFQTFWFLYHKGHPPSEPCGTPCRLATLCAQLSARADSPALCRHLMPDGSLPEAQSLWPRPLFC
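Human placenta-derived ASM enzyme was preincubated with compound for 10 minutes at room temperature, then given fluorogenic substrate HMU-PC0 (9 uM final) for 60 minutes at 37 °C; a pH 10 stop preceded fluorescence reading at Ex 386/Em 447 nm.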
TCR activator – activators of T cell receptors; primary human leukocytes, anti-CD3, IL-2 HTRF, 48 h; Potency, µM (titrated, usually from 9.22 µM), without a hit: top-dose activation of IL-2 secretion, actives largely listed as activators; 330,000 tested, under 10 active; note: % of control where 0% means no effect
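IL-2 produced over 48 hr by a-CD3 bead-stimulated primary human leukocytes exposed to compounds was detected with a homogeneous time-resolved FRET immunoassay, 665nm acceptor signal after 320nm excitation.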
Tb PFK inh – blocks T. brucei phosphofructokinase | T. brucei PFK, ADP-Glo luminescence | Potency, µM (highest dose often 57.5 µM), inactives show at the highest dose activity, negative = inhibition, hits mostly inhibitors | 330,000 compounds, 0.17% hits;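 note: potency is the fitted concentration of half-maximal effect; 0% = uninhibited 1x PFK enzyme wells and -100% = no-enzyme wells; nearly all actives have a fitted effect of over 60% in size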
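ADP-Glo luminescence quantified ADP after 45 min at room temperature, with 1.25 nM T. brucei PFK, 0.1 mM ATP and 0.5 mM fructose-6-phosphate in pH 8.0 TEA buffer. qHTS titrations up to 57 µM; curves classified by quality.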
Starred values were filed as active, the others as inactive; ? = inconclusive; · = no result given; [ ] = remark or other dose. In the library only some 0.49% were active in any assay of this set; here they are far more common. Unless noted, calls come from the whole dose curve; as a rule, active = well fitted curve in the direction sought with a large enough effect; inconclusive = small, poorly fitted or top-dose-only effect, or another doubt; inactive = no such curve, though single readings can be large; an effect the other way counts as inactive or inconclusive.

SMILES | BCR signal inh | CCT chaperon mod | S-ASM inh | TCR activator | Tb PFK inh
CCN(Cc1ccccc1)S(=O)(=O)c1cc(C(=O)Nc2cc(Cl)cc(Cl)c2)ccc1F | 16.2% | · | · | · | ·
Cc1ccccc1NC(=O)Cc1nc(COC(=O)CSc2ccc(F)cc2)cs1 | · | -58.2* | · | · | ·
COc1ccc(NC2=Nc3ccccc3N3C2=Nc2c(c(C)nn2-c2ccc(C)cc2)C3c2cccnc2)cc1 (stereo unspecified) | -0.2% | -45.1* | 76.3% | -5.8% | -0.3%
CC(C)CC(NC(=O)CC12CC3CC(CC(C3)C1)C2)C(=O)NC1=NCCS1 (stereo unspecified) | 0.0% | -98.2* | -3.1% | -1.6% | 1.4%
COc1cccc(NC(=O)CSc2nnc(NC(=O)NC3CCCCC3)s2)c1 | -19.6% | · | · | · | ·
CCOc1ccccc1NC=C1C(=O)OC2(CCCCC2)OC1=O | ? | -37.6* | 1.4% | · | -0.5%
N#Cc1c(NC(=O)c2ccccc2Cl)n(Cc2ccccc2)c2nc3ccccc3nc12 | 11.7% | -2.4 | 490.3% | -3.4%[46.1 µM] | 3.3%
COCCN(CCOC)C(=O)c1cc2sc3ccccc3c2s1 | -5.1% | -31.0* | -3.6% | -5.1% | 0.7%
CCCCCCN1CCN(C2CN(Cc3cn(Cc4ccccc4)nn3)S(=O)(=O)C2)CC1 (stereo unspecified) | · | -31.9* | · | · | ·
Brc1ccc(C2=Nc3cccc4cccc(c34)N2)o1 | 0.6% | -43.5* | -8.4% | 3.7%[46.1 µM] | -0.5%
COc1ccccc1/C=C(/CC(=O)NCc1ccccc1)c1nc2ccccc2s1 | 13.0% | -33.9* | 5.3% | 3.1%[46.1 µM] | 7.9%
O=C(Cc1ccccc1[N+](=O)[O-])Nc1nccs1 | -11.5% | -32.6* | 5.7% | -9.9% | 1.0%
COc1ccc(CCNC(=O)Cn2nc(C)c3c(C)n(-c4ccc(C)cc4)nc3c2=O)c(OC)c1 | -15.1% | · | · | · | -5.7%
CSc1ccc(C2=CC(=O)C[C@H](c3ccc(F)cc3)C2)cc1 | ? | -38.7* | 268.7% | -4.1% | 6.0%
CCOC(=O)c1c(P(=O)(N2CCOCC2)N2CCOCC2)noc1N | -0.5% | -54.3* | -0.7% | 1.9% | 3.7%
CCOC(=O)c1c(N)sc(C(=O)N2CCOCC2)c1C | -0.9% | -4.3 | 4.5% | 1.9%[46.1 µM] | -2.2%
O=C(CN1C(=O)CCSc2ccccc21)Nc1ccccc1 | -0.4% | -3.1 | 4.3% | 2.8% | 0.7%
O=C(Nc1ccccc1N1CCOCC1)c1ccccc1NS(=O)(=O)c1ccc(F)c(F)c1 | 12.9% | -31.1* | -2.6% | 2.3% | -1.6%
Cc1ccc(-n2ncc3c(Nc4cccc(C(F)(F)F)c4)ncnc32)cc1C | 4.9% | · | · | · | ·
CN(C(=O)CSc1nncn1-c1ccccc1)c1ccccc1 | 1.6% | -2.7 | -11.6% | -0.1% | -0.7%
COc1ccc(-c2cc(C(C)=O)c(C)n2CCC(=O)Nc2ccc(C)cc2Cl)cc1 | -6.6% | · | · | · | ·
Cc1cccc(NC(=O)CNC(=O)c2cccc(-n3cccc3)c2)c1C | -10.2% | 2.1 | · | 2.1% | 21.3µM*
COc1ccccc1NC(=O)N1CCN(c2cccc(C(F)(F)F)c2)CC1 | ? | 0.4 | -2.7% | 2.0% | -3.3%
CCc1ccc(NC(=O)CSC2=Nc3ccccc3C3=NC(CCC(=O)NCc4ccccc4OC)C(=O)N23)cc1 (stereo unspecified) | 12.5% | · | · | · | ·
COc1ccc(N2CC(NC(=O)COc3ccc4ccccc4c3)CC2=O)cc1 (stereo unspecified) | -25.9% | · | · | · | ·
SMILES | BCR signal inh | CCT chaperon mod | S-ASM inh | TCR activator | Tb PFK inh
O=C(c1ccc2c(c1)N(Cc1cccc(Cl)c1)C(=O)c1ccccc1S2=O)N1CCN(c2cccc(C(F)(F)F)c2)CC1 (stereo unspecified) | 7.5% | · | · | · | ·
Clc1ccc(C2=Nn3c(nnc3-c3cccs3)SC2)cc1 | -0.4% | 3.3 | -1.4% | 1.5%[46.1 µM] | -1.8%
O=C(COC(=O)c1cc(=O)[nH]c2ccccc12)c1ccc(Br)cc1 | 1.9% | -126.4* | 153.6% | 12.5% | 9.9%
O=C(Cn1cnc2ccccc2c1=O)NCC(=O)N1CCN(Cc2ccc3c(c2)OCO3)CC1 | 0.5% | -0.7 | 2.3% | 3.4% | 0.7%
Clc1cccc(-c2ccc3ncnc(NCc4ccc5c(c4)OCO5)c3c2)c1 | ? | · | · | · | -0.2%
CCCc1c(C(=O)N/N=C/c2c[nH]c3ccccc23)nnn1-c1nonc1N | · | 0.4 | · | · | ·
CCN(CC)CCN1CNC(=S)NC1 | · | -34.3* | · | · | ·
COc1ccc(OCC2c3cc(OC)c(OC)cc3CCN2C(=O)COc2ccc(Cl)cc2Cl)cc1 (stereo unspecified) | 0.1% | · | · | · | ·
COc1ccccc1-n1cnc2sc(C)c(C)c2c1=O | 1.3% | -94.0* | -0.1% | 8.8% | 3.4%
O=[N+]([O-])c1cc(C(F)(F)F)ccc1NCCOc1ccccc1 | ? | 2.3 | -11.5% | -1.4%[46.1 µM] | 0.7%
O=C(Nc1cccnc1)c1cc2c(s1)-c1ccccc1OC2 | -27.0% | -71.2* | 13.8% | 5.9% | -19.4%
O=C(NCCCNC(=O)c1c(F)cccc1F)c1c(F)cccc1F | 3.1% | -77.7* | 4.2% | -3.5% | 10.2%
CCn1cc(C(=O)N2CCN(c3ccccc3OC)CC2)c2cc(OC)c(OC)cc2c1=O | -4.1% | 2.0 | 3.3% | -13.0% | 5.5%
COc1ccc(CC(=O)Nc2nc(C(C)(C)C)cs2)cc1 | -1.3% | -67.3* | 0.3% | 0.5% | 1.6%
COCCNc1ncnc2c1cnn2-c1cc(Cl)ccc1C | -1.4% | · | · | · | ·
Cc1ccccc1NS(=O)(=O)c1ccc2[nH]cc(C(=O)NCCc3ccccc3)c(=O)c2c1 | ? | · | · | · | -14.3%
CCCC(=O)Nc1ccccc1NC(C)=O | ? | -30.8* | 2.5% | 11.0% | -7.2%
COCCNC(=O)CSc1nc2cc3c(cc2c(=O)n1Cc1ccc(C(=O)NCCc2ccc(OC)c(OC)c2)cc1)OCO3 | -27.3% | · | · | · | ·
COc1ccc(CCNC(=O)C/C(C)=N/NC(=O)C2CCCCC2)cc1OC | -1.6% | -59.6* | 2.8% | -5.3%[46.1 µM] | 0.1%
N/C(=N\OC(=O)c1ccccc1)c1ccn[nH]1 | ? | -30.7* | -0.1% | 6.0% | -11.0%
Cc1ccc(N(C(=O)c2csnn2)C(C(=O)NC2CCCC2)c2ccccn2)c(C)c1 (stereo unspecified) | -7.0% | -4.3 | -2.5% | -4.3% | 1.5%
